Test results from ChEMBL document CHEMBL3988442, “University of Dundee, Small-Polar-MMV Screening Library” (2021).
For some assays here: Entries with a potency or affinity are not part of this list.

What was measured:
Set-up in all cases: scale not given: direction of the effect not stated beside the values
[1] = biological target: Protein translocase subunit SecA (Escherichia coli (strain K12)) (UniProt P10408); test: Assay to Identify E. coli SecA ATPase Inhibitors; assay type: functional; details: 30 µM
[2] = biological target: T1, Ubiquitin-activating enzyme e1, putative (Leishmania donovani (strain BPK282A1)) (UniProt E9BSI1); test: Leishmania donovani Ubiquitin Activating Enzyme (LdE1); assay type: functional; details: 30 µM
T1 sequence (whole entry): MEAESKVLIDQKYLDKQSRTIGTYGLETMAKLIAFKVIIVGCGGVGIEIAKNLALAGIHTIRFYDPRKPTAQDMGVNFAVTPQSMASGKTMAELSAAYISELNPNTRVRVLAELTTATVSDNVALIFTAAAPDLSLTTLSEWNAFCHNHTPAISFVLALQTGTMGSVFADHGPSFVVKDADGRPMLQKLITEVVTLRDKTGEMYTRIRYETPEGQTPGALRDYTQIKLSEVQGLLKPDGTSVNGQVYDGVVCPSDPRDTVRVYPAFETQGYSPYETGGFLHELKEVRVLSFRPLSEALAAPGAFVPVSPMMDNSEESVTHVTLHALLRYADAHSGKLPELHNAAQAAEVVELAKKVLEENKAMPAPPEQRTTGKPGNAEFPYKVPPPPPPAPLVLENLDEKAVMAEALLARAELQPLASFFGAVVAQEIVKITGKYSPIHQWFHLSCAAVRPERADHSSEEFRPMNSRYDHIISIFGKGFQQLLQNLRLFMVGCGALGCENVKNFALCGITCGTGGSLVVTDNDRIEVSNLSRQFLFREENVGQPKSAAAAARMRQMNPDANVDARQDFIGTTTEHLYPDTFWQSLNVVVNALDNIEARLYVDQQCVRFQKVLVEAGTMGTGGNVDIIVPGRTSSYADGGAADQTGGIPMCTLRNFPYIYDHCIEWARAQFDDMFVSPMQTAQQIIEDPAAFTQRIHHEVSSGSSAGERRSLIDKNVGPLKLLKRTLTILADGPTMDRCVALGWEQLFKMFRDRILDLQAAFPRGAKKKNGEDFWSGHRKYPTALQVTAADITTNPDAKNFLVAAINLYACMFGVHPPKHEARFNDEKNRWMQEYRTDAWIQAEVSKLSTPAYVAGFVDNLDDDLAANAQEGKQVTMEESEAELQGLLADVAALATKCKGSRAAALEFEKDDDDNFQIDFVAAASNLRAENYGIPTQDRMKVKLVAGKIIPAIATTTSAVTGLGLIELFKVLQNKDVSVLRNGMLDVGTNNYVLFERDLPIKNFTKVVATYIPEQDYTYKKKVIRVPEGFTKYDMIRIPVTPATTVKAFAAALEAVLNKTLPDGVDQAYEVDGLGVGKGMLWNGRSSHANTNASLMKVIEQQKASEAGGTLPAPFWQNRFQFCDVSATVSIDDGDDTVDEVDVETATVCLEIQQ

[3] = biological target: AMP-activated protein kinase, AMPK (Homo sapiens) (UniProt P54646+O43741+P54619+Q9UGJ0+Q9Y478+Q13131+Q9UGI9); test: AMP-dependent Kinase enzyme assay. An in vitro enzyme assay that detects ADP turnover that is directly proportional to AMPK activity. This uses naive AMPK that is activated during the assay with MK-8722; assay type: functional; details: 30 µM
[4] = biological target: Sialic acid-binding Ig-like lectin 9 (Homo sapiens) (UniProt Q9Y336); test: Hs-Siglec9 ALPHAscreen SOP 20170721; details: 10 µM
[5] = test system: Trypanosoma cruzi; test: Trypanosoma cruzi phosphomannomutase and mannose-1-phosphate guanylyltransferase assay; assay type: functional; details: 10 µM
[6] = biological target: T2, Arginase-2, mitochondrial (Homo sapiens) (UniProt P78540); test: in vitro enzyme assay to detect the production of urea directly proportional to the activity of Arginase II; assay type: functional; details: 33.3 µM; also: in the data most compounds retested in dose-response had high values
T2 sequence (whole entry): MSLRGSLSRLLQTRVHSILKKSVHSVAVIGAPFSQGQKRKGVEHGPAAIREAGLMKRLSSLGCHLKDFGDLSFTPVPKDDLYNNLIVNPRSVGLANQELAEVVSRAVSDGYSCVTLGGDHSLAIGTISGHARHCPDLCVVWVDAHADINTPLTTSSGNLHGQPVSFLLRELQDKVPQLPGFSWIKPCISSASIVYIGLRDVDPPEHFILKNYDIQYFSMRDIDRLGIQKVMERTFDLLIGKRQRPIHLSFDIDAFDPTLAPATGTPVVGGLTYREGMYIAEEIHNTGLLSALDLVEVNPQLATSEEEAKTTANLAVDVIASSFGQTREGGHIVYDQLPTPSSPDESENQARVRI

[7] = biological target: T3, Proteasome subunit beta (Trypanosoma cruzi) (UniProt O96673); test: Trypanosoma cruzi proteasome chymotrypsin-like activity (TcProtChymo) assay.; also: in the data most compounds retested in dose-response had high values; assay type: functional; details: 9.37 µM
T3 sequence (whole entry): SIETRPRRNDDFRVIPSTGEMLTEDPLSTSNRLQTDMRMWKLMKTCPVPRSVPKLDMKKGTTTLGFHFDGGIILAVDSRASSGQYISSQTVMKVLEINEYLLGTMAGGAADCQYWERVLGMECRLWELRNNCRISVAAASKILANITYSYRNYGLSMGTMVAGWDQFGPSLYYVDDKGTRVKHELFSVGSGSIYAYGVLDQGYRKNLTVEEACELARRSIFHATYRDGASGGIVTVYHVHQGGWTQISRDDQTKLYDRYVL

[8] = organism: Homo sapiens; test: To identify inhibition of the IFN signalling (Jak-Stat) pathway via expression of an eGFP reporter gene under the control of an IFN-stimulated response element (ISRE) containing MxA promoter.; assay type: functional; details: 30 µM
[9] = biological target: T4, Tyrosyl-tRNA synthetase, putative (Trypanosoma cruzi (strain CL Brener)) (UniProt Q4DSP6); test: Trypanosoma cruzi tyrosyl tRNA synthetase (TcYRS) _High Tyrosine SOP; assay type: functional; details: 30 µM; also: in the data most compounds retested in dose-response had high values
T4 sequence (whole entry): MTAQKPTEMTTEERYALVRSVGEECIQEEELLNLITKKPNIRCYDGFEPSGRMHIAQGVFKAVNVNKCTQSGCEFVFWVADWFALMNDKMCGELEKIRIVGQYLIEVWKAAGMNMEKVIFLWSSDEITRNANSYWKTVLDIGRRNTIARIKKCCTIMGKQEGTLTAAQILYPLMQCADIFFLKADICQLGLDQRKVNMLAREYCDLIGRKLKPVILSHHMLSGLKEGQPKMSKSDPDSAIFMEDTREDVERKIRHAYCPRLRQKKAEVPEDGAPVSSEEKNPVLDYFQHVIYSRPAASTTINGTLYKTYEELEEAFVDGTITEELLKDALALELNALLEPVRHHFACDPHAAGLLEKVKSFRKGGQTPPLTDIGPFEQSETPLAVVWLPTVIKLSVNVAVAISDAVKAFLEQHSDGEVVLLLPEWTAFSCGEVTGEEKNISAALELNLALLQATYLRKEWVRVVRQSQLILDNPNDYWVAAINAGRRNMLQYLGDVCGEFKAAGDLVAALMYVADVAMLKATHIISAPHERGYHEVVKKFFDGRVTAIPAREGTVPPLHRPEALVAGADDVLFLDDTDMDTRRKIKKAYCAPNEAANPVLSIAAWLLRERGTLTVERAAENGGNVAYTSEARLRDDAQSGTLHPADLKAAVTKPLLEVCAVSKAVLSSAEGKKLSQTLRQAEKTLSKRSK

[10] = biological target: T4, Tyrosyl-tRNA synthetase, putative (Trypanosoma cruzi (strain CL Brener)); test: Trypanosoma cruzi tyrosyl tRNA synthetase (TcYRS) SOP; assay type: functional; details: 30 µM
[11] = biological target: Chromo domain-containing protein 1 (Saccharomyces cerevisiae (strain ATCC 204508 / S288c) (Baker's yeast)) (UniProt P32657); test: ScCHD-1 Enzyme Inhibition Assay; assay type: functional; details: 30 µM; also: in the data most compounds retested in dose-response had high values
Chain of Chromo domain-containing protein 1 (Saccharomyces cerevisiae (strain ATCC 204508 / S288c) (Baker's yeast)) (P32657 whole entry, the tested form may be a part): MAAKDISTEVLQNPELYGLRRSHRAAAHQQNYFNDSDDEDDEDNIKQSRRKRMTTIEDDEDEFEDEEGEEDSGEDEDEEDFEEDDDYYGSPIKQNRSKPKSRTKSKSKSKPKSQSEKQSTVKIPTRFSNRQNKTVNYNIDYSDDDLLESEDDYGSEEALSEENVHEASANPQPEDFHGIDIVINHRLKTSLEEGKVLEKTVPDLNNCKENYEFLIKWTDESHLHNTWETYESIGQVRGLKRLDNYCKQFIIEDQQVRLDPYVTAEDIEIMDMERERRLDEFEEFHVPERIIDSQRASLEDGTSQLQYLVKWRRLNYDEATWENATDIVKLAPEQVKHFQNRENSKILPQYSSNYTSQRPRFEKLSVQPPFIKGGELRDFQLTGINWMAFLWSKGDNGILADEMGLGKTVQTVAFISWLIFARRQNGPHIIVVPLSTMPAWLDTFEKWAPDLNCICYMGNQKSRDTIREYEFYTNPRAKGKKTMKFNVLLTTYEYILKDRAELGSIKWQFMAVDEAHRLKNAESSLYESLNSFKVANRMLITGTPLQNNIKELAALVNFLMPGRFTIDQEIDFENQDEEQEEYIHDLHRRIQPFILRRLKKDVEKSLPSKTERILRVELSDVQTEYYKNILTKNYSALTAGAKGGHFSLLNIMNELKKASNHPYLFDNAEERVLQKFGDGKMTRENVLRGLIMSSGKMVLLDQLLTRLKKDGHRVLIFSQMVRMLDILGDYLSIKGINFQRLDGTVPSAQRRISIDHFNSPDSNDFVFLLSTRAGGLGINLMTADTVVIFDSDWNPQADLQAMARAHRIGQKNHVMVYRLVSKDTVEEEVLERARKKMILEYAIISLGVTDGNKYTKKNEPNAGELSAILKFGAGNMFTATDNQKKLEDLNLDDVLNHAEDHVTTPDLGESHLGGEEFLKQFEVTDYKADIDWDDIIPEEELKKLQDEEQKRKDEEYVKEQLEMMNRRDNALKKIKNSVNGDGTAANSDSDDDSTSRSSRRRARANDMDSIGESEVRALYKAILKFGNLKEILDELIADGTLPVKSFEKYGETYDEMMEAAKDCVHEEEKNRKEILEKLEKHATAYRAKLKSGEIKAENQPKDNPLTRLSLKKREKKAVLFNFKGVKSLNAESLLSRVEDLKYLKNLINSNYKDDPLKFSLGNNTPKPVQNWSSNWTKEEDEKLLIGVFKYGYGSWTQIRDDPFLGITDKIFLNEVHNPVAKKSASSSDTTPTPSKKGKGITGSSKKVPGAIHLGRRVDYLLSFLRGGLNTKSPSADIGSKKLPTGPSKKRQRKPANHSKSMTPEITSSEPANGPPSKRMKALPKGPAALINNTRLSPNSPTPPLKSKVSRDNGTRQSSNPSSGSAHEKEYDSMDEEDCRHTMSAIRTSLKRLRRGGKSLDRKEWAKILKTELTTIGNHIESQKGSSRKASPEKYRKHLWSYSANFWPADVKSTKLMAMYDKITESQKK

Chain of Sialic acid-binding Ig-like lectin 9 (Homo sapiens) (Q9Y336 whole entry): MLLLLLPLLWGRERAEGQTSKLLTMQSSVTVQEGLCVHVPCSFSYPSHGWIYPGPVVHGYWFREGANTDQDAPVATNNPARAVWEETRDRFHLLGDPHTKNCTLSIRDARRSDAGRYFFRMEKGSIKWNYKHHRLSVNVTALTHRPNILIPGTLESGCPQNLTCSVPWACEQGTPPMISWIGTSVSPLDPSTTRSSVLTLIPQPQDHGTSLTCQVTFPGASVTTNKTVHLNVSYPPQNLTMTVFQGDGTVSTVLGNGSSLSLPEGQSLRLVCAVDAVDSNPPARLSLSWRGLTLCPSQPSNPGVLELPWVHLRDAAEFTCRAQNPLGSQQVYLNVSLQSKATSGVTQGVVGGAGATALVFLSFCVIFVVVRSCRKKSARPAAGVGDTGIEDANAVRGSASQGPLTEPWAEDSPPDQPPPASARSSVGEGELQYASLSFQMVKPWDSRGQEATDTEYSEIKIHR
Chain of Protein translocase subunit SecA (Escherichia coli (strain K12)) (P10408 whole entry): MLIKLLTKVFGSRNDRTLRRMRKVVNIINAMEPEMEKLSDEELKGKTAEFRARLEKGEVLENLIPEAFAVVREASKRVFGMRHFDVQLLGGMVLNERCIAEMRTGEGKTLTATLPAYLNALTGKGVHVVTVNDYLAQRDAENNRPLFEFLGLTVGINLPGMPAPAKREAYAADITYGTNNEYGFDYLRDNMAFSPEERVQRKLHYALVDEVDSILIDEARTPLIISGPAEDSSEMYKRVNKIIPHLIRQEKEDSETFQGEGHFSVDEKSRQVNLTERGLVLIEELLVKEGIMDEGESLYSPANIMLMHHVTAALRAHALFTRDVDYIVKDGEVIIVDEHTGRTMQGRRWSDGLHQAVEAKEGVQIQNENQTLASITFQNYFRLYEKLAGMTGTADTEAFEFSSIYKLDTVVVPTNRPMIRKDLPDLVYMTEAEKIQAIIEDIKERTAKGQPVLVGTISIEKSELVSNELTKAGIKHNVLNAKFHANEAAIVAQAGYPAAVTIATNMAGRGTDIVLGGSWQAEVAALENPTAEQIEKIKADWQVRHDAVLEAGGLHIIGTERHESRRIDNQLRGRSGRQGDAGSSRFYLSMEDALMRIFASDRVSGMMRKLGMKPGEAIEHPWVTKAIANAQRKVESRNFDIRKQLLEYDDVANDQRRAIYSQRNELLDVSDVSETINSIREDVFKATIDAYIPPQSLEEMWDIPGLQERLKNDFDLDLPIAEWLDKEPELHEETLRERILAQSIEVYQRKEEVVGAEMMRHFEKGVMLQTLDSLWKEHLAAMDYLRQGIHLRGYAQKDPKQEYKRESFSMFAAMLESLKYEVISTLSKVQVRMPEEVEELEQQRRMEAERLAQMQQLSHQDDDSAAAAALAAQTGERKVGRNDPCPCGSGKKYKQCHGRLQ

SMILES | Percent Effect [1] | Percent Effect [2] | Percent Effect [3] | Percent Effect [4] | Percent Effect [5] | Percent Effect [6] | Percent Effect [7] | Percent Effect [8] | Percent Effect [9] | Percent Effect [10] | Percent Effect [11]
COC(=O)c1ccoc1COC(=O)CCc1ccc(OC)c(OC)c1 | -0.0167% | -5.26% | 11.1% | 1.57% | -3.99% | 0% | 13.7% | -9.69% | 0% | -20.8% | 1.64%
O=C(c1ccccc1-c1ccccc1)N1CCOC2(CNCCOC2)C1 (stereo not given) | -2.01% | 8.11% | -0.846% | 7.99% | 0% | 4.76% | 17.9% | 1.86% | 5.82% | 14.6% | -1.37%
CC(C)n1cc(CN2CCCN(C(=O)c3nccnc3N)CC2)cn1 | -3.12% | 13.5% | -6.54% | -11.2% | -0.586% | 5.83% | 17% | 21.2% | 8.91% | 11% | 5%
Cc1cc(NC(=O)CN2CCc3cnc(C)nc3C2)on1 | -3.81% | 5.26% | -27.9% | 2.68% | 7.75% | 1.8% | 9.39% | -5.85% | 8.37% | 16.1% | -7.97%
COCC1CN(C(=O)CNC(C)=O)Cc2ncnn2C1 (stereo not given) | -4.16% | 7.79% | 5.62% | 8.97% | 2.65% | 2.76% | 4.99% | -13.1% | 6.45% | 13.6% | 0.679%
Cc1cn(-c2ccccc2)nc1NS(=O)(=O)c1cc(C(=O)O)cs1 | -9.57% | -5.48% | -4.37% | 14.1% | -2.15% | -0.455% | 11.9% | 6.83% | -8.6% | -12.5% | -5.44%
c1cnn(CC2CN(CCc3ccncc3)CCO2)c1 (stereo not given) | 1.49% | 13% | 1.87% | -13.5% | -2.06% | 0.632% | 6.22% | 32% | 4.76% | 21.2% | -16.1%
CN(C)S(=O)(=O)N1CCC(Oc2ccc(C#N)cn2)CC1 | -4.11% | 5.2% | 0.734% | 0.477% | 3.25% | -0.645% | 17.2% | 28% | 5.29% | 8.97% | -8.98%
O=C1CC2(CCN(S(=O)(=O)C3CC3)C2)CN1c1cncnc1 (stereo not given) | 1.95% | 16% | -1.36% | -1.59% | 1.54% | -50.7% | 9.74% | 5.32% | 6.25% | 27.5% | -4.67%
Cc1oc(C)c(C(=O)NCc2cccc(NC(=O)CN(C)C)c2)c1C | -4.78% | -3.8% | -0.508% | -0.734% | 1.95% | -1.94% | 0.172% | -3.06% | 1.04% | 7.59% | 7.97%
